Compounds with a hit are over-represented: about 2.3% of the library has one in this group of screens.
Pf Dd2 inh – blocks growth of Plasmodium falciparum Dd2 parasites. activity change, % at 10 µM. AID 1159554. P. falciparum Dd2 growth, SYBR Green, 72 h; stronger effect = lower value. 94,000 compounds, 2.3% hits; in the data active means activity change below about -80%; inconclusive means no clear call, values can overlap the other calls
C diff HTS – inhibitors of Clostridium difficile growth; Clostridium difficile clinical isolate growth, OD600, 24 h; stronger effect = lower value; growth activity, negative = inhibition, % at 16 µg/mL (by protocol); 86,000 compounds, 0.25% hits; AID 1259249;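 active means mean growth activity at or below -80% and every replicate also at or below -80%; inconclusive means mean at or below -80% but some replicate above -80%; inactive means mean growth activity above -80%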;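 further: 0% = DMSO wells and -100% = levofloxacin 16 µg/mL wells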
* = called active by the depositor; ? = inconclusive; . = no result given.

SMILES | Pf Dd2 inh | C diff HTS
Cc1ccccc1-c1ccc(C2[C@@H]3CN(Cc4ccc5c(c4)OCO5)C[C@H]2N3)cc1 (stereo partly specified) | -6.6 | -94.4*
C[C@@H]1CCCCO[C@H](CN(C)S(=O)(=O)c2ccccc2)[C@H](C)CN([C@H](C)CO)C(=O)c2cc(NC(=O)Nc3ccccc3)ccc2O1 | -84.8* | .
COc1ccc(S(=O)(=O)N(C)C[C@H]2Oc3c(NC(=O)CCCCCC(=O)Nc4ccccc4N)cccc3C(=O)N([C@@H](C)CO)C[C@H]2C)cc1 | -92.1* | -5.8
O=C(C[C@@H]1CC[C@@H](NC(=O)c2ccc3c(c2)OCO3)[C@@H](CO)O1)NCc1ccc(Cl)cc1 | 0.5 | 4.1
COc1cccc(S(=O)(=O)N(C)C[C@H]2OCc3ccccc3-c3c(n(C)c4ccccc34)C(=O)N([C@H](C)CO)C[C@H]2C)c1 | -43.1 | -1.3
C[C@H](NC(=O)[C@@H]1[C@@H](CO)[C@@H]2Cn3c(ccc(C4=CCCCC4)c3=O)[C@@H]2N1C)c1ccccc1 | -0.1 | -4.0
C[C@H]1CCCCO[C@@H](CN(C)C(=O)Nc2ccc(C(F)(F)F)cc2)[C@@H](C)CN([C@@H](C)CO)C(=O)c2cc(NC(=O)c3ccncc3)ccc2O1 | -82.7* | 8.6
C[C@@H]1CCCCO[C@@H](CN(C)S(=O)(=O)c2ccc(Cl)cc2)[C@H](C)CN([C@@H](C)CO)C(=O)c2cc(NC(=O)c3ccccc3)ccc2O1 | -69.5 | 1.6
Cc1ccc(S(=O)(=O)N(C)C[C@@H]2OCCCC[C@H](C)Oc3ccc(NC(=O)Nc4ccccc4)cc3C(=O)N([C@H](C)CO)C[C@@H]2C)cc1 | ? | -1.0
COCC#Cc1cnc2c(c1)C(=O)N([C@@H](C)CO)C[C@H](C)[C@@H](CN(C)C(=O)Nc1cccc(F)c1)O2 | 6.9 | 1.7
O=C(c1ccc(F)cc1)N1CC(=O)N2[C@@H](CO)[C@H](c3ccc(-c4cccnc4)cc3)[C@@H]2C1 | 11.6 | 4.2
Cc1noc(C)c1S(=O)(=O)Nc1ccc2c(c1)C(=O)N([C@H](C)CO)C[C@@H](C)[C@H](CN(C)S(=O)(=O)c1cn(C)cn1)O2 | 17.5 | 2.9
C[C@H](CO)N1C[C@H](C)[C@H](CN(C)S(=O)(=O)c2ccc(F)cc2)OCCCC[C@H](C)Oc2ccc(NC(=O)Nc3ccc(C(F)(F)F)cc3)cc2C1=O | -31.3 | .
COc1ccc2c3c(n(C)c2c1)[C@@H](CO)N(Cc1cccc(F)c1)CC31CN(C(=O)Cc2ccccc2)C1 | -74.4 | 38.6
C/C=C/c1ccc([C@H]2[C@H](CO)N(S(=O)(=O)Cc3ccccc3)C23CN(C(=O)C2CCCC2)C3)cc1 | -76.4 | -10.1
C[C@@H]1CCCCO[C@@H](CN(C)S(=O)(=O)c2ccc(F)cc2)[C@@H](C)CN([C@H](C)CO)C(=O)c2cc(NC(=O)Nc3ccc(C(F)(F)F)cc3)ccc2O1 | -81.6* | .
CCNC(=O)C[C@H]1CC[C@@H]2[C@H](COc3ccc(NC(=O)Nc4ccccc4OC)cc3C(=O)N2C)O1 | -6.5 | -4.8
C[C@H](CO)N1C[C@H](C)[C@@H](CN(C)Cc2ccc(C(F)(F)F)cc2)Oc2ccc(NC(=O)Nc3ccc(C(F)(F)F)cc3)cc2CC1=O | -79.3 | 11.2
COc1cccc(-c2ccc3c(c2)[C@@H]2[C@@H](CCN2C(=O)c2ccc(F)cc2)[C@H](CO)N3C)c1 | 12.7 | 42.9
C[C@@H]1CN([C@@H](C)CO)C(=O)c2cc(NC(=O)c3ccccc3)ccc2O[C@@H](C)CCCCO[C@@H]1CN(C)C(=O)Nc1ccc(C(F)(F)F)cc1 | -86.7* | -9.6
C[C@@H]1CCCCO[C@@H](CN(C)S(=O)(=O)c2ccccc2)[C@H](C)CN([C@@H](C)CO)C(=O)c2cc(NC(=O)c3ccccc3)ccc2O1 | -37.9 | .
C[C@@H]1CCCCO[C@@H](CN(C)C(=O)C2CCCCC2)[C@@H](C)CN([C@H](C)CO)C(=O)c2cc(N(C)C)ccc2O1 | . | -17.2
COc1ccc2c3c([nH]c2c1)[C@H](CO)N(C(=O)CN(C)C)CC31CCN(CC2CC2)CC1 | 3.4 | 10.1
CCC(=O)Nc1ccc2c(c1)C(=O)N(C)[C@H]1CC[C@H](CC(=O)NCC3CC3)O[C@H]1CO2 | 3.8 | -1.2
Cc1noc(C)c1NC(=O)Nc1ccc2c(c1)CC(=O)N([C@@H](C)CO)C[C@H](C)[C@@H](CN(C)C(=O)Nc1c(C)noc1C)O2 | 18.7 | 7.6
SMILES | Pf Dd2 inh | C diff HTS
COc1ccc(NC(=O)N(C)C[C@@H]2OCc3ccccc3-c3c(n(C)c4ccccc34)C(=O)N([C@@H](C)CO)C[C@@H]2C)cc1 | -67.4 | .
CCCN(C)C[C@H]1OCCCC[C@@H](C)Oc2ccc(NS(=O)(=O)c3ccc(Cl)cc3)cc2C(=O)N([C@H](C)CO)C[C@@H]1C | -13.6 | -2.6
O=C(Nc1ccc(C(F)(F)F)cc1)N1[C@@H]2CNC[C@H]1C2c1ccc(-c2ccc(F)cc2)cc1 (stereo partly specified) | 24.6 | -98.9*
COc1ccc(NC(=O)N(C)C[C@H]2OCCCC[C@@H](C)Oc3ccc(NC(=O)Nc4cccc5ccccc45)cc3C(=O)N([C@@H](C)CO)C[C@H]2C)cc1 | -75.6 | -1.4
C[C@@H]1CN([C@@H](C)CO)C(=O)Cc2cc(NS(C)(=O)=O)ccc2O[C@@H]1CN(C)Cc1ccc(C(=O)Nc2ccccc2N)cc1 | 8.0 | 0.7
C[C@H]1CN([C@@H](C)CO)S(=O)(=O)c2ccc(C#Cc3ccc(F)cc3)cc2O[C@H]1CN(C)S(=O)(=O)c1ccc(F)cc1 | -21.5 | 3.6
C[C@H]1CN([C@@H](C)CO)S(=O)(=O)c2ccc(C#Cc3ccc(F)cc3)cc2O[C@H]1CN(C)C(=O)NC1CCCC1 | ? | -13.7
C[C@@H]1CCCCO[C@@H](CN(C)Cc2ccc(Cl)c(Cl)c2)[C@H](C)CN([C@@H](C)CO)C(=O)c2cc(NC(=O)Nc3ccc(C(F)(F)F)cc3)ccc2O1 | -84.8* | 16.5
COc1ccc(S(=O)(=O)N[C@@H]2C=C[C@@H](CC(=O)N3CCc4ccccc4C3)O[C@H]2CO)cc1 | 3.2 | .
C[C@@H]1CCCCO[C@@H](CN(C)S(=O)(=O)c2ccc(F)cc2)[C@H](C)CN([C@H](C)CO)C(=O)c2cc(NC(=O)Nc3cccc4ccccc34)ccc2O1 | -82.0* | -4.7
O=C(Nc1ccc(C(F)(F)F)cc1)N1[C@@H]2CNC[C@H]1C2c1ccc(-c2cccnc2)cc1 (stereo partly specified) | 10.3 | -3.4
C[C@@H]1CN([C@@H](C)CO)C(=O)c2cc(NS(=O)(=O)c3ccccc3)ccc2O[C@@H](C)CCCCO[C@@H]1CN(C)S(=O)(=O)c1ccc(Cl)cc1 | -85.1* | 4.0
C[C@@H]1CN([C@H](C)CO)C(=O)Cc2cc(NC(=O)Nc3ccc(F)cc3)ccc2O[C@H]1CN(C)CC1CC1 | 10.4 | -0.3
CN(C)C(=O)c1cccc(-c2cccc(-c3nc(C(=O)NC4CCCCC4)cc4c3[C@H](CCO)N([S@@](=O)C(C)(C)C)C4)c2)c1 | -84.2* | .
COc1ccc(S(=O)(=O)Nc2cccc3c2O[C@H](CN(C)Cc2ccc(C(=O)Nc4ccccc4N)cc2)[C@H](C)CN([C@H](C)CO)C3=O)cc1 | -87.4* | 10.5
C[C@H]1CCCCO[C@H](CN(C)S(=O)(=O)c2cccs2)[C@@H](C)CN([C@@H](C)CO)C(=O)c2cc(NS(=O)(=O)c3ccccc3)ccc2O1 | -72.0 | -5.5
C[C@@H]1CN([C@H](C)CO)C(=O)c2cc(NC(=O)Cc3ccccc3)ccc2O[C@@H](C)CCCCO[C@@H]1CN(C)S(=O)(=O)c1cccs1 | -81.1* | 4.4
O=C(C[C@@H]1CC[C@@H]2NC[C@@H](O)COC[C@H]2O1)NC1Cc2ccccc2C1 | . | -4.0

Bioassay records as filed in PubChem.
